In PubChem BioAssay (EPA / NIEHS) one finds outcome and AC50 data, which are given here for eight molecules.

In general, AC50 refers to the concentration at which the activity in the assay is half-maximal.

Read-out in assay [1]: Monocyte Chemoattractant Protein-1 (MCP1), CCL2 (gene 6347)
Description: BSK_LPS_MCP1: BioMAP Diversity Plus: LPS Assay for Monocyte Chemoattractant Protein-1 (MCP1) Biomarker Activity (AID 2283081).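 On AC50: secreted MCP-1 protein quantified by ELISA in culture supernatant.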 To be noted: primary human HUVEC with PBMC; actives raise or lower the signal. In outline: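 Human umbilical vein endothelial cells co-cultured with PBMC, LPS-stimulated; secreted MCP-1 measured by ELISA 24 h after compound addition. Bidirectional curve fitting against DMSO baseline; SRB total-protein staining in parallel cultures for cytotoxicity.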

A short description of assay [2]: BSK_LPS_PGE2: BioMAP Diversity Plus: LPS Assay for Prostaglandin E2 (PGE2) Biomarker Activity (AID 2283082).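 On AC50: secreted prostaglandin E2 measured by ELISA in LPS-stimulated co-culture.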 The note with it: primary human HUVEC with PBMC; actives raise or lower the signal. In outline:
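Primary human endothelial cells and blood mononuclear cells, co-cultured with LPS, receive test chemical; PGE2 ELISA follows at 24 h, with SRB-stained parallel cultures flagging cytotoxicity.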

Read-out in assay [3]: Macrophage colony-stimulating factor (MCSF), CSF1 (gene 1435)
The experiment in a line: BSK_LPS_MCSF: BioMAP Diversity Plus: LPS Assay for Macrophage colony-stimulating factor (MCSF) Biomarker Activity (AID 2283083). The note with it: primary human HUVEC with PBMC; actives raise or lower the signal. In a few lines:
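HUVEC–PBMC co-culture, M-CSF measured by ELISA 24 h after chemical dosing. Fitted in both directions relative to DMSO as negative control; overt cytotoxicity assessed by SRB total-protein staining in parallel cultures.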

Read-out in assay [4]: Tissue Factor, F3 (gene 2152)
Description: BSK_LPS_TissueFactor: BioMAP Diversity Plus: LPS Assay for Tissue Factor Biomarker Activity (AID 2283084). To be noted: primary human HUVEC with PBMC; actives raise or lower the signal. In outline: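 Human umbilical vein endothelial cells co-cultured with PBMC were dosed with compound. Cell-surface CD142 was measured by ELISA 24 h later. Activity was fitted bidirectionally against DMSO, with SRB total-protein staining in parallel cultures for cytotoxicity.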

Read-out in assay [5]: Vascular cell adhesion molecule 1 (VCAM1), VCAM1 (gene 7412)
Description: BSK_LPS_VCAM1: BioMAP Diversity Plus: LPS Assay for Vascular cell adhesion molecule 1 (VCAM1) Biomarker Activity (AID 2283086). To be noted: primary human HUVEC with PBMC; actives raise or lower the signal. In a few lines:
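Measured by ELISA: VCAM-1 in LPS-activated HUVEC/PBMC co-cultures 24 h after treatment. Values reflect bidirectional fitting with DMSO as baseline.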

Read-out in a further assay: CD38, CD38 (gene 952)
Description: BSK_SAg_CD38: BioMAP Diversity Plus: SAg Assay for CD38 Biomarker Activity (AID 2283087). To be noted: primary human HUVEC with PBMC; actives raise or lower the signal. In a few lines:
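Measures CD38 on a human endothelial/PBMC co-culture driven by SEB and TSST-1, 24 h after compound exposure, using ELISA with fluorescence detection; DMSO defines baseline for bidirectional curve fitting.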

Read-out in another assay: CD40, CD40 (gene 958)
Description: BSK_SAg_CD40: BioMAP Diversity Plus: SAg Assay for CD40 Biomarker Activity (AID 2283088). The note with it: primary human HUVEC with PBMC; actives raise or lower the signal. In a few lines:
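HUVEC plus PBMC co-culture, superantigen-activated, with CD40 read by ELISA 24 h after dosing. Curves fitted in both directions against DMSO. Overt cytotoxicity checked by parallel SRB total-protein staining.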

Read-out in the next assay: CD69, CD69 (gene 969)
Description: BSK_SAg_CD69: BioMAP Diversity Plus: SAg Assay for CD69 Biomarker Activity (AID 2283089).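 On AC50: cell surface CD69 protein quantified by ELISA with fluorescence detection.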 To be noted: primary human HUVEC with PBMC; actives raise or lower the signal. In a few lines: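 Values derive from bidirectional fitting relative to DMSO vehicle. Cells: umbilical vein endothelium plus peripheral blood mononuclear cells, treated 24 h before fluorescent ELISA for CD69.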

Read-out in assay [6]: Monocyte Chemoattractant Protein-1 (MCP1), CCL2 (gene 6347)
The experiment in a line: BSK_SAg_MCP1: BioMAP Diversity Plus: SAg Assay for Monocyte Chemoattractant Protein-1 (MCP1) Biomarker Activity (AID 2283090). To be noted: primary human HUVEC with PBMC; actives raise or lower the signal. In a few lines: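 Values derive from bidirectional fitting of ELISA-measured MCP1 against DMSO controls. Readings were taken 24 h after dosing human vascular endothelial cells co-cultured with peripheral blood mononuclear cells under superantigen stimulation.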

Read-out in assay [7]: E-selectin (Homo sapiens) (UniProt P16581)
The experiment in a line: BSK_SAg_Eselectin: BioMAP Diversity Plus: SAg Assay for Eselectin Biomarker Activity (AID 2283091). The note with it: primary human HUVEC with PBMC; actives raise or lower the signal. In a few lines: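 Human umbilical vein endothelial cells co-cultured with peripheral blood mononuclear cells, SAg system. E-selectin is measured by ELISA 24 h after dosing and fitted bidirectionally against DMSO. Cytotoxicity is checked by SRB staining of parallel cultures.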

A short description of assay [8]: BSK_SAg_PBMCCytotoxicity: PBMC Cytotoxicity Assessment in the BioMAP Diversity Plus: SAg Assay (AID 2283093).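 Further: PBMC viability measured as Alamar Blue reduction fluorescence at 546/580 nm; fitted both ways against DMSO so a hit may be loss or gain of signal.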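 On AC50: PBMC superantigen activated with SEB plus TSST-1 one hour after compound addition.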 The note with it: primary human HUVEC with PBMC. In outline:
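Alamar Blue reduction (6 h, 546/580 nm) reports PBMC cytotoxicity after 90 h superantigen activation (SEB, TSST-1; 20 ng/mL final each) with 1 h compound pre-treatment. Gain or loss of signal fitted versus DMSO.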

Read-out in assay [9]: Interleukin-8 (IL8), CXCL8 (gene 3576)
Description: BSK_SAg_IL8: BioMAP Diversity Plus: SAg Assay for Interleukin-8 (IL8) Biomarker Activity (AID 2283094). To be noted: primary human HUVEC with PBMC; actives raise or lower the signal. In outline: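 Primary human endothelial cells with PBMC, exposed 24 h; IL-8 determined by ELISA, analysed bidirectionally relative to DMSO.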

A short description of assay [10]: BSK_SAg_Proliferation: Cell Proliferation Assessment in the BioMAP Diversity Plus: SAg Assay (AID 2283095).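 Further: relative cell number as total protein by SRB absorbance in sub-confluent culture.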 To be noted: primary human HUVEC with PBMC. In a few lines: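 A human primary co-culture of umbilical vein endothelium and blood mononuclear cells receives compound; relative cell number is quantified at 96 h by SRB staining and 560 nm absorbance, with DMSO-referenced bidirectional curve fitting.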

The nature of assay [11]: BSK_SAg_SRB: Viability Assessment in the BioMAP Diversity Plus: SAg Assay (AID 2283096).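 Further: cells read one day after compound addition; hits may be either gain or loss of signal compared with DMSO.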 The note with it: primary human HUVEC with PBMC. In a few lines: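 This overt-cytotoxicity endpoint quantifies protein in human endothelial/PBMC co-cultures at 24 h using SRB absorbance (560 nm) after trichloroacetic acid fixation. Values reflect signal change from the DMSO negative control, fitted bidirectionally.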

Read-out in assay [12]: Monokine induced gamma interferon (MIG), CXCL9 (gene 4283)
The experiment in a line: BSK_SAg_MIG: BioMAP Diversity Plus: SAg Assay for Monokine induced gamma interferon (MIG) Biomarker Activity (AID 2283092). To be noted: primary human HUVEC with PBMC; actives raise or lower the signal. In a few lines: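 Values reflect bidirectional fitting of ELISA-measured MIG against DMSO vehicle, taken 24 h after dosing of a co-culture of human umbilical vein endothelial cells and peripheral blood mononuclear cells.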

The target of assay [13] is human CYP2B6, CYP2B6 (gene 1555) (UniProt P20813). Description: NVS_ADME_hCYP2B6: NovaScreen (NVS) CYP450-related Enzyme Activity (ADME) Assay for human CYP2B6 (AID 2283101; active means hit-call score of the fitted dose curve at least 0.9, where 1 is the maximum). In outline:
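Compounds were first screened in duplicate at 10 uM against recombinant enzyme, with the fluorescent product measured after 1 hour. Active compounds were retested over a concentration series. Loss of fluorescence versus acetonitrile control was scored as reduced enzyme activity.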

Assay [14] has as its target human CYP19A1, CYP19A1 (gene 1588) (UniProt P11511). Description: NVS_ADME_hCYP19A1: NovaScreen (NVS) CYP450-related Enzyme Activity (ADME) Assay for human CYP19A1 (AID 2283098; active means hit-call score of the fitted dose curve at least 0.9, where 1 is the maximum). In outline: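 Compounds were first screened at 10 uM in duplicate against purified enzyme, with a fluorogenic substrate and fluorescence intensity detection after 0.5 h. Inhibition appears as reduced signal against acetonitrile control.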

Records with an inconclusive call do not appear. The source made the active and inactive calls. How the source made its calls, unless noted: active means hit-call score of the fitted dose curve at least 0.9, where 1 is the maximum; inactive means score below 0.9.

Chain of E-selectin (Homo sapiens) (P16581 whole entry, looked up): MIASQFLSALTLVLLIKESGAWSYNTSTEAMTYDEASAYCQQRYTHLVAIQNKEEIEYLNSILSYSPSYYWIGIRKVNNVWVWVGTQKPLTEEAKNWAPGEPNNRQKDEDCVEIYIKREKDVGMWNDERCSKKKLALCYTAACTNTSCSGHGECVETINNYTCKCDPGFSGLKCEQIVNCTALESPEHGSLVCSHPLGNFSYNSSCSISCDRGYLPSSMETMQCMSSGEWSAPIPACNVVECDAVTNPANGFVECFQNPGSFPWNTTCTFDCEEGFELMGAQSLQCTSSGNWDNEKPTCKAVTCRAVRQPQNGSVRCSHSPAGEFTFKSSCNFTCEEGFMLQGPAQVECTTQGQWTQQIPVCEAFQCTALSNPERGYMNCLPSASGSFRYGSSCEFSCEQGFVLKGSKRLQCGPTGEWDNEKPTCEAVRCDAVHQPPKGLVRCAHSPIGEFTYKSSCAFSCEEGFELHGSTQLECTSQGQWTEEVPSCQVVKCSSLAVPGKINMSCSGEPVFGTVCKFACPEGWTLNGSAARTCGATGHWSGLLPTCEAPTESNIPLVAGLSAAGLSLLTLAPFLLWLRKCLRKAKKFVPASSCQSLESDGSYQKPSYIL
Chain of human CYP2B6, CYP2B6 (gene 1555) (P20813 whole entry, looked up): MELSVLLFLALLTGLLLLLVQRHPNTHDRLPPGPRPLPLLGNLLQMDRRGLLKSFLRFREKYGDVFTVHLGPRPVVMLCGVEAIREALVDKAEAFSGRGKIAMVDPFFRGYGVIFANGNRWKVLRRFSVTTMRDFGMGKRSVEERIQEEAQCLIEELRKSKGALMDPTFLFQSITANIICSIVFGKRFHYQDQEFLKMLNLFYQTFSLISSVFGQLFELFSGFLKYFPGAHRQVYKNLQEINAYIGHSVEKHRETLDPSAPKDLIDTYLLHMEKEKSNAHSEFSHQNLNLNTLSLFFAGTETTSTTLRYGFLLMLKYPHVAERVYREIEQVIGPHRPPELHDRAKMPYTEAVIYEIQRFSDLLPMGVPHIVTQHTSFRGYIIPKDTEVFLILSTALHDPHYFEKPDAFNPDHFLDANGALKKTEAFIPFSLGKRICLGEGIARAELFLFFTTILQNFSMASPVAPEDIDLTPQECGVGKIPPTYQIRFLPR
Chain of human CYP19A1, CYP19A1 (gene 1588) (P11511 whole entry, looked up): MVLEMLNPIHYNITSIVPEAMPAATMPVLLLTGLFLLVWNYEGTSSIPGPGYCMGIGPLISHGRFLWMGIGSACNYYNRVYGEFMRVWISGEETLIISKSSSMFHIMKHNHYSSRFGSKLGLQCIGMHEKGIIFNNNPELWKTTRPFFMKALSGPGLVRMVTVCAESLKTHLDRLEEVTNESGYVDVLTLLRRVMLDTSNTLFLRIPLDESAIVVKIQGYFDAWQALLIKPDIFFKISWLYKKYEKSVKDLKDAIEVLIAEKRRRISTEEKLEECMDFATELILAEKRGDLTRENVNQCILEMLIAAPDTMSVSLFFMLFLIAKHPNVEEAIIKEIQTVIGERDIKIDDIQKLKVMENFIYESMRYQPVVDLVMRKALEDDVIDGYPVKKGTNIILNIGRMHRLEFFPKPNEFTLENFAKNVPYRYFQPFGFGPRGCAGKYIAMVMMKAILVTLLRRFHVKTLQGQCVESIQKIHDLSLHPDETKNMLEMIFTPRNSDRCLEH

`C=CC(=O)NCNC(=O)C=C`: the outcome in assay [1] was “inactive”; in assay [2], “inactive”; in assay [3], “inactive”; in assay [4], “inactive”; in [5], “inactive”; in the assay with CD38, CD38 (gene 952), “inactive”. Besides, the outcome with CD40, CD40 (gene 958) is “inactive”; with CD69, CD69 (gene 969) it was “inactive”; in assay [6] it was “inactive”; in assay [7], “inactive”; in [8], “inactive”; in [9], “inactive”. For the same molecule, the outcome in assay [10] and in assay [11] was inactive.

With `ClC(Cl)=C(c1ccc(Cl)cc1)c1ccc(Cl)cc1`, the half-maximal activity concentration (AC50) in assay [1] is 35.4 µM (active); in assay [2], 8.02 µM (active); in assay [4], 32.3 µM (active); in assay [5], 30.4 µM (active); with CD38, CD38 (gene 952) it was 33.3 µM (active); in the assay with CD40, CD40 (gene 958) it was 32.5 µM (active). Also, the AC50 is 30.6 µM (active) with CD69, CD69 (gene 969); 39.2 µM (active) in assay [6]; 32.2 µM (active) in [7]; 36 µM (active) in assay [12]; 15.4 µM (active) in [8]; 34.6 µM (active) in [9]. Also, the results for the AC50 in [10] and in assay [11] were 18.4 µM (active) and 32 µM (active), respectively. In addition, in [13], the molecule was called inactive.

As for `CCCCCCOC(=O)c1ccccc1C(=O)OCCCCCC`, the AC50 in [1] was 34.9 µM (active); in [3], 20 µM (active); in [5] it was 20 µM (active); with CD38, CD38 (gene 952) it was 32.1 µM (active); with CD40, CD40 (gene 958), 32.9 µM (active); in assay [7] it was 32.6 µM (active). The AC50 in assay [8] was 35 µM (active); in assay [9] it was 29 µM (active); in assay [10], 28.6 µM (active). Besides, the outcome was “inactive” in assay [2]; “inactive” in assay [4]; “inactive” with CD69, CD69 (gene 969); “inactive” in [6]; “inactive” in assay [11].

With `CCOP(=S)(OCC)SCSC(C)(C)C`, the outcome in [1] was “inactive”; in [2], “inactive”; in assay [3], “inactive”; in assay [4], “inactive”; in assay [5] it was “inactive”; with CD38, CD38 (gene 952), “inactive”. The outcome is “inactive” with CD40, CD40 (gene 958); “inactive” with CD69, CD69 (gene 969); “inactive” in assay [6]; “inactive” in [12]; “inactive” in assay [9]; “inactive” in assay [11]. The AC50 in assay [7] is 39 µM (active); in assay [8] it was 31.1 µM (active); in assay [10] it was 28.8 µM (active).

Consider `N#Cc1ccc(N(CC(N)=O)CC(F)(F)F)cc1C(F)(F)F`, for which the outcome was “inactive” in [1]; “inactive” in [2]; “inactive” in assay [3]; “inactive” in assay [4]; “inactive” in assay [5]; “inactive” in the assay with CD38, CD38 (gene 952). For the same molecule, the outcome with CD40, CD40 (gene 958) is “inactive”; with CD69, CD69 (gene 969) it was “inactive”; in assay [6] it was “inactive”; in assay [7], “inactive”; in assay [8] it was “inactive”; in assay [9] it was “inactive”. Besides, the result in assay [10] was inactive.

With `Oc1ccc(Cl)cc1Cl`, the outcome is “inactive” in assay [1]; “inactive” in [2]; “inactive” in [3]; “inactive” in assay [4]; “inactive” in assay [5]; “inactive” in the assay with CD38, CD38 (gene 952). In addition, the outcome with CD40, CD40 (gene 958) was “inactive”; with CD69, CD69 (gene 969), “inactive”; in assay [6], “inactive”; in [7], “inactive”; in [8] it was “inactive”; in assay [9], “inactive”. In addition, the outcome in assay [10] and in assay [11] was inactive.

In the case of `CCCCCCCCOC(=O)c1ccccc1C(=O)OCCCCCCCC`, the outcome in assay [1] was “inactive”; in assay [2], “inactive”; in assay [3], “inactive”; in assay [4], “inactive”; with CD40, CD40 (gene 958), “inactive”; with CD69, CD69 (gene 969) it was “inactive”. Further, the outcome in [6], in assay [7], in assay [12], in [9], in [10] and in [11] was inactive. The AC50 in assay [5] was 7.64 µM (active); with CD38, CD38 (gene 952) it was 11.2 µM (active); in assay [8] it was 5.6 µM (active).

For `O=S(=O)(O)C(F)(F)C(F)(F)C(F)(F)C(F)(F)C(F)(F)C(F)(F)F`, the outcome in assay [1] is “inactive”; in assay [2] it was “inactive”; in [3] it was “inactive”; in assay [4], “inactive”; in [5], “inactive”; in the assay with CD38, CD38 (gene 952) it was “inactive”. For the same molecule, the outcome in the assay with CD40, CD40 (gene 958) was “inactive”; in the assay with CD69, CD69 (gene 969), “inactive”; in [6], “inactive”; in assay [7], “inactive”; in assay [12], “inactive”; in assay [8] it was “inactive”. Moreover, the result in assay [9], in assay [10], in [11] and in [14] was inactive.
